In publication PMC7862700, “An all-to-all approach to the identification of sequence-specific readers for epigenetic DNA modifications on cytosine” one finds binding signal data, which are given here for one sequence.

What all share (experiment): DAPPL (digital affinity profiling via proximity ligation, sequencing); 10 mM Tris-HCl pH 7.5, 50 mM NaCl, 1 mM DTT, 4% glycerol, room temperature, 30 min; GST-TFs on glutathione beads, 16-mer random dsDNA library, 0.1% formaldehyde crosslink after washing; high values mean tight binding
The target of one test is T1, FLI1 (Homo sapiens, UniProt Q01543 1-452).
T1 sequence: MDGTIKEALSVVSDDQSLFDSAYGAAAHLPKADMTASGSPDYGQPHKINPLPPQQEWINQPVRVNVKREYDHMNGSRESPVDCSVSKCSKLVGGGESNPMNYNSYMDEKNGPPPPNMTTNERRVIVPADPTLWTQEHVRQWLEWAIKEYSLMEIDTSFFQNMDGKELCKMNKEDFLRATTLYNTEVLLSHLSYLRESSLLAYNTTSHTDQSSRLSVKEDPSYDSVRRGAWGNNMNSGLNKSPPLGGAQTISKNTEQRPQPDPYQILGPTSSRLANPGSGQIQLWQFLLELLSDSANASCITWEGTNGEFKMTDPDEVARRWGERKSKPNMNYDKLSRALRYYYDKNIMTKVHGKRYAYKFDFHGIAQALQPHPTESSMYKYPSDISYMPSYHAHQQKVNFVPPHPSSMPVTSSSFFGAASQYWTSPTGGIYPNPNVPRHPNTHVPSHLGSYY
As to conditions: protein: recombinant; tags: N-terminal GST; dsDNA, one strand shown. Summed up:
(§1)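 After expression in yeast as GST fusions, human transcription factors were bound to glutathione beads, DNA-barcoded and mixed with a tag-only sample. The pools were incubated with 200 nmole of a 16-mer random double-stranded DNA library in Tris/NaCl/DTT/glycerol buffer (30 min, room temperature), washed and crosslinked with 0.1% formaldehyde. Proximity ligation with BsaI/T4 ligase ran for 1 h at 37 °C, before PCR amplification and sequencing on an Illumina NextSeq500. Binding signal is a hexamer's read frequency for a factor divided by its frequency for the tag-only sample.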

For another test, the target named is T2, ELK1 (Homo sapiens, UniProt P19419 1-428).
T2 sequence: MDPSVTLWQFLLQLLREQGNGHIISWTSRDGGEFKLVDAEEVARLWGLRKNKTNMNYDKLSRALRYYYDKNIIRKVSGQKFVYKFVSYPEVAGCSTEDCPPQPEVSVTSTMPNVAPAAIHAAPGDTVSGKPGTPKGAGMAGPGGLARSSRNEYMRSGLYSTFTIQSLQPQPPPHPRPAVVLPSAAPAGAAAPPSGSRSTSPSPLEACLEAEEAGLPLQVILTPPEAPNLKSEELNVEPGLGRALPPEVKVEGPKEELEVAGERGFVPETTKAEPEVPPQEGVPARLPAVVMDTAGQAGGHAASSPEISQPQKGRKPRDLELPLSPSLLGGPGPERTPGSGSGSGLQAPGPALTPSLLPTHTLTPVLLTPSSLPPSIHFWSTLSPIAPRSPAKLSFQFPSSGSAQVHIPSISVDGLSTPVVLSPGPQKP
As to conditions: protein: recombinant; tags: N-terminal GST; dsDNA, one strand shown. Summed up: as §1

A further test deals with T3, GABPA (Homo sapiens, UniProt Q06546 1-454).
T3 sequence: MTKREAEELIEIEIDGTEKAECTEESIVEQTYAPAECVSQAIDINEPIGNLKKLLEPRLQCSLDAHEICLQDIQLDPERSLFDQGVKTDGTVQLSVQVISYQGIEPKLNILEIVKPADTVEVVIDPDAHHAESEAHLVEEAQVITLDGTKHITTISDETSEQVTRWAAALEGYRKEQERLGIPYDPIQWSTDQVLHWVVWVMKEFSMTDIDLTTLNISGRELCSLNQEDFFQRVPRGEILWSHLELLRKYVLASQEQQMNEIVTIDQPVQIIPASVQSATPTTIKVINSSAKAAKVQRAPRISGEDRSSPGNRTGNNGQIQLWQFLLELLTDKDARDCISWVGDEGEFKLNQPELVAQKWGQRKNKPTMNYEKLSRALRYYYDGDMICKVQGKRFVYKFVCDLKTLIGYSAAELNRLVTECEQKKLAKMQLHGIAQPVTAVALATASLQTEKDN
The settings on record: protein: recombinant; tags: N-terminal GST; dsDNA, one strand shown. Summed up:
as §1

For a further test, the target named is T4, ERG (Homo sapiens, UniProt P11308 1-479).
T4 sequence: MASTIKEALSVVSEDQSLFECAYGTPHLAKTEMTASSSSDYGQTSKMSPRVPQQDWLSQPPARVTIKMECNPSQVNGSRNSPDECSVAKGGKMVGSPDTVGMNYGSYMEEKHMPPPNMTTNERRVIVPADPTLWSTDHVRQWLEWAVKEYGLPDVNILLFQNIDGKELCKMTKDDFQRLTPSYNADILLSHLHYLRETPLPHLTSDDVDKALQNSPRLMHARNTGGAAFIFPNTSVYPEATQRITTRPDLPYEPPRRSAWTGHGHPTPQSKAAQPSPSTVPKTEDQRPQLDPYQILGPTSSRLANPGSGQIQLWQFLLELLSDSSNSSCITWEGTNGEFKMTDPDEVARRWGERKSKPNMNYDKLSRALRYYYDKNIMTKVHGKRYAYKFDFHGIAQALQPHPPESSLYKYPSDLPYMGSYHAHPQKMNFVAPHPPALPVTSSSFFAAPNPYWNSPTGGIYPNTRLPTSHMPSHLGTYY
As to conditions: protein: recombinant; tags: N-terminal GST; dsDNA, one strand shown. Summed up: as §1

The next test deals with ELF1 (Homo sapiens, UniProt P32519 1-619). The settings on record: protein: recombinant; tags: N-terminal GST; dsDNA, one strand shown. The method, boiled down:
as §1

The next test addresses T5, EHF (Homo sapiens, UniProt Q9NZC4 1-300).
T5 sequence: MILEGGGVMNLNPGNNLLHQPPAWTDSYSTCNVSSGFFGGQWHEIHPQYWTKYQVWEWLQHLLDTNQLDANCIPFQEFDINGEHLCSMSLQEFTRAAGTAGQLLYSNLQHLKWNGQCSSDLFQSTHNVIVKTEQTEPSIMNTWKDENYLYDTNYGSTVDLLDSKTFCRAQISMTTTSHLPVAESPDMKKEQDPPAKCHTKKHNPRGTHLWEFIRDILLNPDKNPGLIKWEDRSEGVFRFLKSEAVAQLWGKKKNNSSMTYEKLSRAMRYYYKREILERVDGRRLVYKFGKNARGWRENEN
The settings on record: protein: recombinant; tags: N-terminal GST; dsDNA, one strand shown. Summed up:
as §1

The target in the next test is SPI1 (Homo sapiens, UniProt P17947 1-270). As to conditions: protein: recombinant; tags: N-terminal GST; dsDNA, one strand shown. The method, boiled down:
as §1

The next test has as its target SPIB (Homo sapiens, UniProt Q01892 1-262). As to conditions: protein: recombinant; tags: N-terminal GST; dsDNA, one strand shown. Summed up:
as §1

The target of a further test is T6, ELK3 (Homo sapiens, UniProt P41970 1-407).
T6 sequence: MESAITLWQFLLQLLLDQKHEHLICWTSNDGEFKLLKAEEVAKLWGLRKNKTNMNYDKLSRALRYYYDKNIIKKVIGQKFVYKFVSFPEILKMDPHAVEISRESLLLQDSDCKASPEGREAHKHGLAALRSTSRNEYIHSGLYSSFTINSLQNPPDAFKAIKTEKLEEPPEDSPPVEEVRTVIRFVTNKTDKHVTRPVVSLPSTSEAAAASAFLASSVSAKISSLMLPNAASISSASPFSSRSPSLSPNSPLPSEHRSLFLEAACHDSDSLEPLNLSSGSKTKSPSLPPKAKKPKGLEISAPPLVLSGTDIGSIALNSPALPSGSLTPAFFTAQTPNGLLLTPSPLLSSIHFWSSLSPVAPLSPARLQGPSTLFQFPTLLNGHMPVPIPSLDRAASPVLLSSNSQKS
As to conditions: protein: recombinant; tags: N-terminal GST; dsDNA, one strand shown. The method, boiled down:
as §1

The next test concerns the target T7, FEV (Homo sapiens, UniProt Q99581 1-238).
T7 sequence: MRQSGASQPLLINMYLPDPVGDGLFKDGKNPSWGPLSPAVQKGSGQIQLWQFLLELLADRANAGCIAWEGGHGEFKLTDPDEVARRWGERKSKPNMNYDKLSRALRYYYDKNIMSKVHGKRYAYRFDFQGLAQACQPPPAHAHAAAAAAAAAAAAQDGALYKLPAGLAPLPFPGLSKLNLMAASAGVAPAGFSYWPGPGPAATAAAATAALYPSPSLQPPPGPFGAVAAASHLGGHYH
The settings on record: protein: recombinant; tags: N-terminal GST; dsDNA, one strand shown. Summed up: as §1

In the next test the target is ETV5 (Homo sapiens, UniProt P41161 1-510). As to conditions: protein: recombinant; tags: N-terminal GST; dsDNA, one strand shown. The method, boiled down:
as §1

For the next test, the target named is HSF1 (Homo sapiens, UniProt Q00613 1-529). As to conditions: protein: recombinant; tags: N-terminal GST; chain copies: 3; dsDNA, one strand shown. The method, boiled down: as §1
HSF1, sequence (Q00613 whole entry): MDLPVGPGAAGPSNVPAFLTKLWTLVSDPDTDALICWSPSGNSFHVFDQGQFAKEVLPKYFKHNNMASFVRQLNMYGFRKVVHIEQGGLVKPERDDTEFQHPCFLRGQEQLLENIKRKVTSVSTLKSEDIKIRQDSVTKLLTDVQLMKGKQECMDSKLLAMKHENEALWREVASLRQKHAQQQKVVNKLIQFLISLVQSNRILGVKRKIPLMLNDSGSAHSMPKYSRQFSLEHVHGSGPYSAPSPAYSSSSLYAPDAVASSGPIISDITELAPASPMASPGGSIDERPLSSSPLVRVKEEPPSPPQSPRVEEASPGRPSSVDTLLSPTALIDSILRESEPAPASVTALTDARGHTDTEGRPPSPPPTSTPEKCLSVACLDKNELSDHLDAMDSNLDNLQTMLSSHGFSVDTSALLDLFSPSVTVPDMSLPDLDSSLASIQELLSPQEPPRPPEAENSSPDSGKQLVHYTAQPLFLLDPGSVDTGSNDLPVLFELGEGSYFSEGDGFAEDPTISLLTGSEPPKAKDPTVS
The next test concerns the target T8, SPIC (Homo sapiens, UniProt Q8N5J4 1-248).
T8 sequence: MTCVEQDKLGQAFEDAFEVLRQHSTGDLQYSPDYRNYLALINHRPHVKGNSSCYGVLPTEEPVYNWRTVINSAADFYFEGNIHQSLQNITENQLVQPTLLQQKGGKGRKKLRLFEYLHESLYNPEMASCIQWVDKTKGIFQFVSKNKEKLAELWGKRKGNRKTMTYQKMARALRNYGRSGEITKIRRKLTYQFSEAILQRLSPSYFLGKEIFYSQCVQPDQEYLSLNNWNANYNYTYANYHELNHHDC
The settings on record: protein: recombinant; tags: N-terminal GST; dsDNA, one strand shown. The method, boiled down: as §1

The target of another test is ELF4 (Homo sapiens, UniProt Q99607 1-663). As to conditions: protein: recombinant; tags: N-terminal GST; dsDNA, one strand shown. Summed up: as §1
ELF4, sequence (Q99607 whole entry): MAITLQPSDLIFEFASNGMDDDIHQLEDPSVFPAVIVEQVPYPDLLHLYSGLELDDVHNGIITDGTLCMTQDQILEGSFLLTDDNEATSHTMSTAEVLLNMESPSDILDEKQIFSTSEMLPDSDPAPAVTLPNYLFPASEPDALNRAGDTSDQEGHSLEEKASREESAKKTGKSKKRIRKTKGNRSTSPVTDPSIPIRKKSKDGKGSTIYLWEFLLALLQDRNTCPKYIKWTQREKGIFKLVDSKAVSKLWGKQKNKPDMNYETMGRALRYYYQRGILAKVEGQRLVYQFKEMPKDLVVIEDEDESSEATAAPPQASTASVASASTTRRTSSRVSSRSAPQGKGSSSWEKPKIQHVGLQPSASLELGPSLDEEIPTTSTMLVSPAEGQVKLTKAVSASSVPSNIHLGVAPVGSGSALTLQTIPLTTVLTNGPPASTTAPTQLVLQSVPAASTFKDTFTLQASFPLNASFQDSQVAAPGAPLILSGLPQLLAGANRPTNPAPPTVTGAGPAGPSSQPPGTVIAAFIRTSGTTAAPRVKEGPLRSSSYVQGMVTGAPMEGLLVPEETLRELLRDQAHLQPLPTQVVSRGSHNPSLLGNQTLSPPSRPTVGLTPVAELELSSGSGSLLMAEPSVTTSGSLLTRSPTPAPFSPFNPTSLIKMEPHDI
The target in another test is T9, ELK4 (Homo sapiens, UniProt P28324-2 1-405).
T9 sequence: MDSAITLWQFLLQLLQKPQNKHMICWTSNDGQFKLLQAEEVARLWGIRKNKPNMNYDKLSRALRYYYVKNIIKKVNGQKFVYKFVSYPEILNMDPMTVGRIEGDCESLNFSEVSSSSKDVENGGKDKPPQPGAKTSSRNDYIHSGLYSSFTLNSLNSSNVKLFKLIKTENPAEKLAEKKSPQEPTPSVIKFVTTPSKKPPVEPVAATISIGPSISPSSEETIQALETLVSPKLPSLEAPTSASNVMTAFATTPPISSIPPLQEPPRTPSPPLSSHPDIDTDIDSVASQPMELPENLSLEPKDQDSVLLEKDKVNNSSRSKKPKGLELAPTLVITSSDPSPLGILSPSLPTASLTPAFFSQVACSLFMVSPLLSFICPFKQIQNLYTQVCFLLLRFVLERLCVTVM
The settings on record: protein: recombinant; tags: N-terminal GST; dsDNA, one strand shown. Summed up:
as §1

A further test deals with T10, ETV2 (Homo sapiens, UniProt O00321 1-342).
T10 sequence: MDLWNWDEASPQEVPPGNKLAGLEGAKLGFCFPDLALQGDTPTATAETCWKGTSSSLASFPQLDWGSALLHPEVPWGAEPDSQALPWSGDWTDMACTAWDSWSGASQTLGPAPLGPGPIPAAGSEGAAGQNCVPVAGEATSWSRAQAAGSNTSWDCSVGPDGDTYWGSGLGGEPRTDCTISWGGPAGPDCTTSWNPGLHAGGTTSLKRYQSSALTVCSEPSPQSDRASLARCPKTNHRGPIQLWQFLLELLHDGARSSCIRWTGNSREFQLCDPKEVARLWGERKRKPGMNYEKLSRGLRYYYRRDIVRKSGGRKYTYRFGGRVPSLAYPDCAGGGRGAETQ
The settings on record: protein: recombinant; tags: N-terminal GST; dsDNA, one strand shown. Summed up: as §1

The target in a further test is T11, ELF3 (Homo sapiens, UniProt P78545 1-371).
T11 sequence: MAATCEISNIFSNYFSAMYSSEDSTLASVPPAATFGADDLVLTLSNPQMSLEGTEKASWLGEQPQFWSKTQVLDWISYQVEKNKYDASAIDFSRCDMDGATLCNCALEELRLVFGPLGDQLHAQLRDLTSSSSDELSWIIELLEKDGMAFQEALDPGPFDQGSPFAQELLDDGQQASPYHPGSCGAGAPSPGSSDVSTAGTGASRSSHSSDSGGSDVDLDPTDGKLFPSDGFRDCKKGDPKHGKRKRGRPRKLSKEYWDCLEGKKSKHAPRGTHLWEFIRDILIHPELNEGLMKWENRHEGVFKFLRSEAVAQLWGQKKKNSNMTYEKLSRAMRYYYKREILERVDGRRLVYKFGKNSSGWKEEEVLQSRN
As to conditions: protein: recombinant; tags: N-terminal GST; dsDNA, one strand shown. Summed up:
as §1

Another test addresses ETV1 (Homo sapiens, UniProt P50549 1-477). The settings on record: protein: recombinant; tags: N-terminal GST; dsDNA, one strand shown. The method, boiled down: as §1

ETV5, sequence (P41161 whole entry): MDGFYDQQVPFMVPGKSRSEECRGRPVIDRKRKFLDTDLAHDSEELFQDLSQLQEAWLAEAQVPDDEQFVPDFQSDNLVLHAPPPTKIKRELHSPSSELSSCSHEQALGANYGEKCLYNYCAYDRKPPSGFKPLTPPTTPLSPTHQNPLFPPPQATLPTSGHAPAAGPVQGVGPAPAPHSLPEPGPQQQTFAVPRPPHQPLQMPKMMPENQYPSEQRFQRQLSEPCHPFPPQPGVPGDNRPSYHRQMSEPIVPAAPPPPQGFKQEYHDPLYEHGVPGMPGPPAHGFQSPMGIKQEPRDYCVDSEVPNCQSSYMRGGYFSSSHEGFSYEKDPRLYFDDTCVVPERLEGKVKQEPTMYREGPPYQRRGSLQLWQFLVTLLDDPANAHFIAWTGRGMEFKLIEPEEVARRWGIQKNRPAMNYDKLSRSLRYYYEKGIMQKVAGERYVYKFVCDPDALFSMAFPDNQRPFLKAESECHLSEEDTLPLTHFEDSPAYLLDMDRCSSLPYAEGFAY
ETV1, sequence (P50549 whole entry): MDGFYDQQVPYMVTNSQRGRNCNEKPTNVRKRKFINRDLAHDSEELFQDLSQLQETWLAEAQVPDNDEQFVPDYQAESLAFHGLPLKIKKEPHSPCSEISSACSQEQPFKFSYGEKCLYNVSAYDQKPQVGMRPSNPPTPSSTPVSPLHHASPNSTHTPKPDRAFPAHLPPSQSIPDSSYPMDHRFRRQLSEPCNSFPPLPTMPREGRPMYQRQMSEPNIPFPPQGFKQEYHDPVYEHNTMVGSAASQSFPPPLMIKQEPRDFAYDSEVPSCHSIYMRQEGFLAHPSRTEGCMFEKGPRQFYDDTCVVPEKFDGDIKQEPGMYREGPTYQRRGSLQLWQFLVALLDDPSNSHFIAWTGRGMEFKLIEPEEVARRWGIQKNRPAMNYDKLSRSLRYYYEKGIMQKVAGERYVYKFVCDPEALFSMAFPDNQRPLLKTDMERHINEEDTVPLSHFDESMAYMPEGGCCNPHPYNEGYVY
SPIB, sequence (Q01892 whole entry): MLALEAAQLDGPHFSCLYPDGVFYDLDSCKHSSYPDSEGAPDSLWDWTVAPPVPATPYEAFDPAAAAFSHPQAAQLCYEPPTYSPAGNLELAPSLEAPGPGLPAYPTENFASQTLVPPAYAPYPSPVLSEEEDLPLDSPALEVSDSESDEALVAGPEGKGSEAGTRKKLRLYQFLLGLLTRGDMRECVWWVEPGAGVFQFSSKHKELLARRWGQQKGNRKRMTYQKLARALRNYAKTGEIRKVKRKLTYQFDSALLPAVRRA
ELF1, sequence (P32519 whole entry): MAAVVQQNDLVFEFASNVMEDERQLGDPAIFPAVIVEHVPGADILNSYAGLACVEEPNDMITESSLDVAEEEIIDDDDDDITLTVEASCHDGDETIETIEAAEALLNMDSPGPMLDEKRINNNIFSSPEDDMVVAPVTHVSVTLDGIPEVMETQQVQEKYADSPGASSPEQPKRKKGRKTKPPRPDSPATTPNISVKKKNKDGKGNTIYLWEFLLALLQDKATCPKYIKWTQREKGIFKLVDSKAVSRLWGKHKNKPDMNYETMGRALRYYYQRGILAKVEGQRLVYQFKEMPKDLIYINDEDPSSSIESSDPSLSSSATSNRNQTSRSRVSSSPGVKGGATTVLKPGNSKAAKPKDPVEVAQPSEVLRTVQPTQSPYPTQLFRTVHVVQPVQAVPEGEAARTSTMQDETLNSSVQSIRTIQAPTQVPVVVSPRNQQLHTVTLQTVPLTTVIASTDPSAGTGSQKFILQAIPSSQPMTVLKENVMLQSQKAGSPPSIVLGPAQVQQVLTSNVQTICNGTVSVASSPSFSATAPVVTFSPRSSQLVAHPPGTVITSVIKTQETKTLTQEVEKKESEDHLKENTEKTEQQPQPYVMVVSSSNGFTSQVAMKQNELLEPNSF

In the case of GTAACT, the binding signal in the test with FLI1 was 1.31 fold enrichment (6-mer frequency, TF over GST control); with ELK1, 1.25 fold enrichment (6-mer frequency, TF over GST control); with GABPA it was 1.22 fold enrichment (6-mer frequency, TF over GST control); with ERG, 1.25 fold enrichment (6-mer frequency, TF over GST control); in the test with ELF1 it was 1.22 fold enrichment (6-mer frequency, TF over GST control); with EHF, 1.21 fold enrichment (6-mer frequency, TF over GST control). The binding signal in the test with SPI1 is 1.35 fold enrichment (6-mer frequency, TF over GST control); with SPIB, 1.28 fold enrichment (6-mer frequency, TF over GST control); with ELK3, 1.11 fold enrichment (6-mer frequency, TF over GST control); with FEV, 1.18 fold enrichment (6-mer frequency, TF over GST control); in the test with ETV5 it was 1.21 fold enrichment (6-mer frequency, TF over GST control); in the test with HSF1 it was 1.02 fold enrichment (6-mer frequency, TF over GST control). The binding signal with SPIC is 1.37 fold enrichment (6-mer frequency, TF over GST control); in the test with ELF4, 1.27 fold enrichment (6-mer frequency, TF over GST control); in the test with ELK4, 1.26 fold enrichment (6-mer frequency, TF over GST control); with ETV2, 1.2 fold enrichment (6-mer frequency, TF over GST control); with ELF3, 1.16 fold enrichment (6-mer frequency, TF over GST control); with ETV1, 1.16 fold enrichment (6-mer frequency, TF over GST control).
